In PubChem BioAssay (NCATS):
Records with an inconclusive call do not appear. Active and inactive are the calls of the source. The call rests on the fitted dose curve; in most records, active means well fitted inhibition curve with a large enough effect; inconclusive means small, poorly fitted or top-dose-only effect; inactive means no such curve, though single readings can be large or run the other way.

How the values were obtained:
[1] = target: Retinaldehyde dehydrogenase 3 (Homo sapiens) (UniProt P47895); assay: qHTS for Inhibitors of the Aldehyde Dehydrogenase Family (ALDH1A3) Confirmatory screens (AID 2061311); further: nearly all actives have a fitted effect of over 60% in size; further: potency means the concentration at half of the fitted maximal effect
[2] = target: Retinaldehyde dehydrogenase 3 (Homo sapiens) (UniProt P47895); assay: qHTS for Inhibitors of the Aldehyde Dehydrogenase Family (ALDH1A3) Primary screen (AID 2061315)
[3] = target: Aldehyde dehydrogenase 1A1 (Homo sapiens) (UniProt P00352); assay: qHTS for Inhibitors of the Aldehyde Dehydrogenase Family (ALDH1A1) Confirmatory screens (AID 2061316); further: nearly all actives have a fitted effect of over 65% in size; further: potency means the concentration at half of the fitted maximal effect
[4] = target: Retinal dehydrogenase 2 (Homo sapiens) (UniProt O94788); assay: qHTS for Inhibitors of the Aldehyde Dehydrogenase Family (ALDH1A2) Confirmation screens (AID 2061314); further: nearly all actives have a fitted effect of over 65% in size; further: potency means the concentration at half of the fitted maximal effect

SMILES: FC(F)(F)c1ccccc1-c1nc(NCc2ccc(-c3ccccc3)cc2)c2ccccc2n1
- Potency [1]: 3.57 µM (active)
- Potency [2]: inactive
- Potency [3]: inactive

SMILES: Cc1cc(C)nc(NC(=S)N2CCN(c3cccc4cnccc34)CC2)c1
- Potency [1]: 20.1 µM (active)
- Potency [4]: 8.96 µM (active)
- Potency [3]: 10.1 µM (active)

SMILES: O=C(Nc1sc2c(c1-c1nc3ccccc3s1)CCNC2)C(F)(F)F
- Potency [1]: inactive
- Potency [4]: 28.3 µM (active)
- Potency [2]: inactive

SMILES: NC(=O)C1CCN(c2nc(-c3ccc(-c4ccccc4)cc3)cs2)CC1
- Potency [1]: 28.3 µM (active)
- Potency [4]: inactive
- Potency [2]: inactive
- Potency [3]: inactive

SMILES: CC(=O)Nc1sc2c(c1-c1ccccc1)CCN(C(=O)OC(C)(C)C)C2
- Potency [1]: inactive
- Potency [2]: inactive
- Potency [3]: 7.98 µM (active)

SMILES: S=C(NCCCc1cnc[nH]1)NCCCN(Cc1ccccc1)c1ccc(Br)cn1
- Potency [1]: inactive
- Potency [2]: inactive

SMILES: Cc1ccc(N[S+](=O)([O-])c2cc3c(cc2N[C@@H](C)CO)NC(=O)CC3)cc1N[C@@H](C)CO
- Potency [1]: 14.2 µM (active)
- Potency [4]: 2.83 µM (active)

SMILES: O=S1(=O)Nc2c(ccc3cccnc23)-c2ccccc21
- Potency [1]: 8.96 µM (active)
- Potency [4]: 12.7 µM (active)
- Potency [3]: inactive

SMILES: COc1ccc2ccccc2c1CN(C)CC(=O)Nc1ccc(N2CCOCC2)cc1
- Potency [1]: 11.3 µM (active)
- Potency [4]: 11.3 µM (active)
- Potency [3]: 7.98 µM (active)

SMILES: Cc1ccc(-c2ccnc(N3CCC(C(N)=O)CC3)n2)cc1
- Potency [1]: 5.04 µM (active)
- Potency [2]: inactive

SMILES: O=C(Nc1cccc(Cc2ccccc2)n1)c1ccc(-c2cccc([N+](=O)[O-])c2)o1
- Potency [1]: 6.34 µM (active)
- Potency [4]: 7.98 µM (active)
- Potency [2]: inactive
- Potency [3]: 5.65 µM (active)

SMILES: Cc1c(C(=O)OC[C@H]2CCCO2)[nH]c2c1C(=O)CC(c1ccco1)C2 (stereo not given in full)
- Potency [1]: 12.7 µM (active)
- Potency [4]: 4 µM (active)
- Potency [2]: inactive
- Potency [3]: 1.42 µM (active)

SMILES: O=C(c1ccccc1O)N(Cc1ccco1)Cc1ccco1
- Potency [1]: 12.7 µM (active)
- Potency [4]: 11.3 µM (active)
- Potency [2]: inactive

SMILES: N#Cc1ccc(N2CCN(S(=O)(=O)c3ccc4c(c3)CC(=O)N4)CC2)cc1
- Potency [1]: 15.8 µM (active)
- Potency [2]: inactive
- Potency [3]: inactive

SMILES: O=C1Cc2cc(S(=O)(=O)N3CCN(c4ccc(Br)cc4)CC3)ccc2N1
- Potency [1]: inactive
- Potency [4]: 20.6 µM (active)
- Potency [2]: inactive

SMILES: CC(=O)N1CCN(c2ccc(NS(=O)(=O)c3ccc4c(c3)CC(=O)N4)cc2)CC1
- Potency [1]: inactive
- Potency [4]: inactive
- Potency [2]: inactive

SMILES: Cc1c(C(=O)OCC2CCCC2)[nH]c2c1C(=O)CC(c1ccco1)C2 (stereo not given)
- Potency [1]: 15.8 µM (active)
- Potency [4]: 3.57 µM (active)
- Potency [2]: inactive
- Potency [3]: 1.13 µM (active)

SMILES: CC(=O)NC(C)c1cc(Cl)c2ccccc2c1O (stereo not given)
- Potency [1]: 3.18 µM (active)
- Potency [4]: 12.7 µM (active)
- Potency [3]: 4 µM (active)

SMILES: Cc1sc(NC(=O)Cc2ccc3c(c2)OCO3)nc1-c1ccc2c(c1)CCN2C
- Potency [1]: 11.3 µM (active)
- Potency [4]: 12.7 µM (active)
- Potency [3]: 3.57 µM (active)

SMILES: O=C(Cc1ccccc1)Nc1sc2c(c1C(=O)Nc1ccc(Cl)cc1)CCCC2
- Potency [1]: inactive
- Potency [4]: 4 µM (active)
- Potency [2]: inactive
- Potency [3]: 11.3 µM (active)

SMILES: NC(=O)c1cccc(-c2cnc3c(O)ccc(C(=O)O)c3c2)c1
- Potency [1]: 11.3 µM (active)
- Potency [4]: 4.49 µM (active)
- Potency [2]: inactive
- Potency [3]: 8.96 µM (active)

SMILES: Cc1ccn2c(Nc3ccc4c(c3)OCO4)c(-c3ccccn3)nc2c1
- Potency [1]: 17.9 µM (active)
- Potency [2]: inactive

SMILES: Oc1cc(-c2cccnc2)cc2cccnc12
- Potency [1]: 4.49 µM (active)
- Potency [4]: inactive
- Potency [2]: inactive

SMILES: CCc1nn2c(=O)c(S(=O)(=O)Nc3ccc(C)cc3C)c(C)nc2s1
- Potency [1]: inactive
- Potency [4]: inactive

SMILES: CCC(=O)NC(c1cccs1)c1cc([N+](=O)[O-])c2cccnc2c1OC (stereo not given)
- Potency [1]: 3.57 µM (active)
- Potency [4]: 2.01 µM (active)
- Potency [3]: 11.3 µM (active)

SMILES: COc1cccc(CNc2ccc(S(=O)(=O)Nc3ccc(N4CCNCC4)nc3)cc2)c1O
- Potency [1]: 15.9 µM (active)
- Potency [4]: 22.5 µM (active)

SMILES: CC(=O)Nc1sc2c(c1-c1cccc3[nH]ncc13)CCNC2
- Potency [1]: 12.7 µM (active)
- Potency [4]: 10.1 µM (active)
- Potency [3]: 11.3 µM (active)

SMILES: Nc1nc2c(s1)C(c1ccccc1Cl)CC(=O)N2 (stereo not given)
- Potency [1]: 5.65 µM (active)
- Potency [2]: inactive

SMILES: Nc1ccc(CNc2ccc([S+](=O)([O-])Nc3nccs3)cc2)c(O)c1
- Potency [1]: 5.04 µM (active)
- Potency [4]: 17.9 µM (active)
- Potency [3]: 3.18 µM (active)

SMILES: CC(C)(C)C(=O)N1CCN(c2cccc(Nc3nn4c(=O)c5ccccc5nc4s3)c2)CC1
- Potency [1]: 28.3 µM (active)
- Potency [4]: 25.2 µM (active)
- Potency [2]: inactive
- Potency [3]: 7.98 µM (active)
